88 molecules from PubChem BioAssay AID588591 (National Center for Advancing Translational Sciences (NCATS), 2011) can be followed below.

Values joined by “and” are separate entries in the source; they are usually repeats but may differ in a detail not shown here. Identical values can stand only once. Among all 390,000 compounds or so, about 4,700 (1.2%) were called active. Entries that show only a call come without a potency. Roughly 4% stayed inconclusive and do not appear here. Calls come from the whole dose curve; as a rule, active = well fitted inhibition curve with a large enough effect; inconclusive = small, poorly fitted or top-dose-only effect, or another doubt; inactive = no such curve, though single readings can be large or run the other way. This excerpt belongs to a sample that is enriched for actives. Where a structure was tested more than once in an assay, its records may differ in their call.
Potency is the fitted concentration of half-maximal effect.

The target of this experiment is DNA polymerase eta (Homo sapiens) (UniProt Q9Y253). The experiment can be described thus: qHTS for Inhibitors of Polymerase Eta. As to conditions: recombinant Pol eta, fluorescent DNA replication assay; series mostly up to 114 µM. The procedure, abridged: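 Fluorescent replication assay: 50 nM final substrate added after a 15 min room-temperature compound preincubation with 10 nM enzyme. Signal taken at 0 min and again at 10 min.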
Sequence of DNA polymerase eta (Homo sapiens) (Q9Y253 whole entry, looked up): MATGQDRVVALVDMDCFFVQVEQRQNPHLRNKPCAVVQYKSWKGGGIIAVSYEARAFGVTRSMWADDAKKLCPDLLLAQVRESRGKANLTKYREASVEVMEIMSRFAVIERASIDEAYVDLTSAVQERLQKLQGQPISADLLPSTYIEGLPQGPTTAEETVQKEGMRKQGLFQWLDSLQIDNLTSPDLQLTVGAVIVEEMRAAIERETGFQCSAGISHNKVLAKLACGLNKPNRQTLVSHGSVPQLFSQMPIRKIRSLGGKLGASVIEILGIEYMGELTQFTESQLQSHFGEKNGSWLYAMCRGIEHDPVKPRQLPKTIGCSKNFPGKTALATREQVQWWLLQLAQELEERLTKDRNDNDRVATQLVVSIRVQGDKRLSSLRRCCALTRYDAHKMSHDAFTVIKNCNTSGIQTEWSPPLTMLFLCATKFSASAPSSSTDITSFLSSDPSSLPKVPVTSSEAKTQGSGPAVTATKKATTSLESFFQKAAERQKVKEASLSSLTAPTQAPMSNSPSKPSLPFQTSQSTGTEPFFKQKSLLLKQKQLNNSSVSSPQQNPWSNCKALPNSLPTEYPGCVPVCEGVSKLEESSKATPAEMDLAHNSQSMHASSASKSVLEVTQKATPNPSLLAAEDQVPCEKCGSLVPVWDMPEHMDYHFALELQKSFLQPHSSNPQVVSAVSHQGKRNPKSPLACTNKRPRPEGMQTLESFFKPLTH
For orientation: Quantitative high-throughput screening tests each substance at several concentrations.
Take `CC1CCCN(c2nc3c(S(=O)(=O)c4ccc(C(C)C)cc4)nnn3c3ccsc23)C1` (stereo not drawn): the Potency result was “inactive”.

For `CCN(c1ccc(Cl)cc1)S(=O)(=O)c1nnc(NC(=O)c2ccco2)s1`, the Potency is 39.8 µM (active).

With `Cc1csc2nc(COC(=O)c3ccc(NC(=O)COc4ccccc4F)cc3)cc(=O)n12`, the Potency result was “inactive”.

In the case of `COc1ccccc1CNS(=O)(=O)c1cc(Br)cc2c1N(C(C)=O)C(C)C2` (stereo not drawn), the Potency result is “inactive”.

`O=C(CCS(=O)(=O)c1cc(Br)cc2c1N(C(=O)C1CC1)CC2)Nc1ccc(Br)cc1F`: the Potency result was “inactive”.

For the molecule `Oc1ccccc1-c1nc(/C=C/c2ccc(F)cc2)no1`, the Potency result was “inactive”.

In the case of `Cc1ccc(/C=C(\C#N)C(=O)Nc2cc(C)ccc2C)cc1`, the Potency entry is “inactive”.

Turning to `CCOC(=O)C1CCC(CN(Cc2ccc(OC)cc2)S(=O)(=O)c2ccc(F)c(C(=O)Nc3cc(C)ccc3C)c2)CC1` (stereo not drawn), the Potency entry is “inactive”.

`Cc1ccc(NS(=O)(=O)c2ccc3c(c2)n(C)c(=O)c(=O)n3C)c(C)c1`: the Potency entry was “inactive”.

In the case of `COCCN(Cc1ccco1)C(=O)Cn1ncc2c([nH]c3ccccc32)c1=O`, the Potency entry was “inactive”.

For `Clc1ccccc1CSc1nnc(-c2ccco2)c(-c2ccco2)n1`, the Potency is 25.1 µM (active).

In the case of `Cc1nc(C)c(-c2nnc(-c3cccc(S(=O)(=O)N(C)C)c3)o2)cc1C(=O)NN`, the Potency result is “inactive”.

For `COc1cccc2c1C(=O)c1c(O)c3c(c(O)c1C2=O)CC(O)(C(C)=NNC(=O)c1ccc(Cl)c(Cl)c1)CC3OC1CC(N)C(O)C(C)O1` (stereo not drawn), the Potency was 12.6 µM (active).

Take `COc1ccc(CNC(=O)Cc2coc3ccc(C(C)C)cc23)cc1`: the Potency entry was “inactive”.

As for `O=C(N/N=C/c1cccc([N+](=O)[O-])c1)C1CC(=O)N(c2ccc(Br)cc2)C1` (stereo not drawn), the Potency result is “inactive”.

Take `Cc1nc2ccn(Cc3cccnc3)c(=O)c2cc1C(=O)N1CCN(c2ccccc2F)CC1`: the Potency entry was “inactive”.

`Cc1ccc2nc3c(cc(C(=O)NC4CCCCC4)c(=N)n3C(C)C)c(=O)n2c1`: the Potency entry is “inactive”.

As for `Cn1c(=O)oc2cc(S(=O)(=O)CCC(=O)NCCc3ccc(Cl)cc3)ccc21`, the Potency entry is “inactive”.

Take `CCc1cc2c(-c3ccccc3)cc(=O)oc2c2c1OCN(Cc1ccc(C)cc1)C2`: the Potency entry is “inactive”.

As for `O=C(Nc1ccc(F)cc1)c1cc2c(s1)CCCC2`, the Potency result is “inactive”.

For the molecule `CCOc1ccc(CNC(=O)CCc2c(C)nn(-c3ccc(N4CCCCC4)nn3)c2C)cc1`, the Potency entry is “inactive”.

On to `Cc1nn(-c2ccc(F)cc2)c(-n2cccc2)c1C(=O)N1CCN(c2ccccc2)CC1`, for which the Potency result was “inactive”.

For `C#CCOCCOCCOCCNc1nc(N2CCN(C(=O)CCCCCCCCCCNC(=O)[C@H]([C@@H](C)CC)n3cc(CCCCN=C(N)N)nn3)CC2)nc(N2CCN(C(=O)CCCCCCCCCCNC(=O)[C@H](CO)n3cc(CCCSC)nn3)CC2)n1`, the Potency was 50.1 µM (active).

Regarding `COc1ccccc1N1CC(C(=O)Nc2nnc(SCC(=O)NC(C)C)s2)CC1=O` (stereo not drawn), the Potency result is “inactive”.

Turning to `CCOC(=O)c1c(C)[nH]c2c1-c1ccccc1C(=O)C2=O`, the Potency was 3.16 µM (active).

As to `COc1ccc(N(C)C(=O)C2CCN(S(=O)(=O)c3cc(Br)cc4c3N(C(C)=O)CC4)CC2)cc1`, the Potency result was “inactive”.

For `COc1ccc(S(=O)(=O)N2CCN(CC(=O)N3CCOCC3)CC2)cc1OC`, the Potency entry is “inactive”.

For the molecule `CC(C)S(=O)(=O)c1oc(-c2ccc(F)cc2)nc1S(=O)(=O)c1ccc(F)cc1`, the Potency entry was “inactive”.

For `COc1ccc(C2Sc3ccccc3NC3=C2C(=O)c2ccccc23)c(OC)c1OC` (stereo not drawn), the Potency result was “inactive”.

Turning to `ON=C1/C(=N\O)CC2(C/C1=N/O)OCCO2`, the Potency was 56.2 µM (active).

As to `COc1cccc(NC(=O)CN2C(=O)c3ccccc3Sc3ncccc32)c1`, the Potency result was “inactive”.

Turning to `CC1(c2ccccc2Cl)NC(=O)N(CC(=O)NC(=O)NCc2ccco2)C1=O` (stereo not drawn), the Potency entry is “inactive”.

`CCOc1cc(-c2nnc(SCC(=O)NC3CCCCC3)nc2-c2ccc(OC)c(OCC)c2)ccc1OC`: the Potency result is “inactive”.

`C=CC1C(OC2OC(CO)C(O)C(O)C2O)OC=C(C(=O)OC)C1CC1CC(=O)CC(CC(=O)CCc2ccc(O)cc2)O1` (stereo not drawn): the Potency result is “inactive”.

With `CC(=O)Nc1cccc(NC(=O)CSc2nccn2Cc2ccc3c(c2)OCO3)c1`, the Potency entry is “inactive”.

As to `CCNS(=O)(=O)c1cc(-c2nnc(Nc3cccc(C(F)(F)F)c3)c3ccccc23)ccc1C`, the Potency entry is “inactive”.

On to `COc1ccccc1OCCCn1c(-c2ccc(Cl)cc2)nc2ccccc2c1=O`, for which the Potency result is “inactive”.

Consider `Cc1c(Cl)cnc(NC(=O)COC(=O)C2CCCC2)c1Cl`, for which the Potency is 35.5 µM (active).

On to `COc1ccc(OC)c(NC(=O)C2CCN(S(=O)(=O)c3ccc(C)cc3)CC2)c1`, for which the Potency entry was “inactive”.

As for `COc1ccccc1C(=O)OCC(=O)NCCNC(=O)COC(=O)c1ccccc1OC`, the Potency entry is “inactive”.

Take `O=c1[nH]n2c(=O)c3c([nH]c2c1N=Nc1ccccc1)CCC3`: the Potency was 31.6 µM (active).

As for `CC1CCN(c2ccc(C(=O)Nc3nnc(C4CC4)s3)cc2[N+](=O)[O-])CC1`, the Potency result was “inactive”.

`CCOc1ccccc1NC(=O)CSc1ncc(S(=O)(=O)c2ccc(C(C)(C)C)cc2)c(=O)[nH]1`: the Potency was 89.1 µM (active).

Regarding `COc1cccc(CNC(=O)CN2C(=O)CCc3cc(S(=O)(=O)N4CCOCC4)ccc32)c1`, the Potency result is “inactive”.

Take `COc1cc(OC)cc(C(=O)Nc2nnc(SCC(=O)NCC3CCCO3)s2)c1` (stereo not drawn): the Potency entry was “inactive”.

In the case of `Cc1ccc(-c2cc(C(=O)NN)n[nH]2)o1`, the Potency entry is “inactive”.

In the case of `COc1cc(/C=C/C(=O)OCC(=O)NC(=O)NCc2ccccc2)ccc1OCC#N`, the Potency entry was “inactive”.

In the case of `COc1ccc(CC(=O)Nc2ccc(-c3nc4ccccc4s3)c(C)c2)cc1`, the Potency result is “inactive”.

On to `O=C(Nc1nnc(S(=O)(=O)N2CCCc3ccccc32)s1)c1cccc(F)c1`, for which the Potency is 50.1 µM (active).

Take `Cc1ccc(Cl)cc1NC(=O)Cc1ccc(-n2c(C)nc3cccnc32)cc1`: the Potency entry was “inactive”.

Regarding `Cc1noc(C)c1NC(=O)Nc1cccc2c1O[C@H](CN(C)C(=O)Nc1ccccc1)[C@@H](C)CN([C@H](C)CO)C2=O`, the Potency entry was “inactive”.

Take `Cc1cccc(N(C)C(=O)CS(=O)(=O)c2cccc3nsnc23)c1`: the Potency entry was “inactive”.

Regarding `O=C(CN1C(=O)CCn2nc(-c3ccccc3)cc21)NCc1ccccc1`, the Potency entry was “inactive”.

`Cc1ccc(Cn2c(=O)n(Cc3nc(-c4ccccc4)no3)c(=O)c3cc4c(cc32)OCO4)cc1`: the Potency entry was “inactive”.

For the molecule `C=C(C)C(=O)O[C@H]1C/C(C)=C\C(=O)/C=C(\C)[C@H](O)[C@@H]2OC(=O)C(=C)[C@@H]21`, the Potency is 20 µM (active).

As for `COc1ccccc1OC(C)C(=O)Nc1ccc(S(=O)(=O)Nc2nccs2)cc1` (stereo not drawn), the Potency result was “inactive”.

`Cc1csc(SCC(=O)Nc2sccc2C#N)n1`: the Potency was 79.4 µM (active).

Turning to `CO/N=C(\C(=O)N[C@@H]1C(=O)N2C(C(=O)O)=C(COC(C)=O)CS[C@H]12)c1csc(N)n1` (stereo in doubt), the Potency result is “inactive and 20 µM (active) and 28.2 µM (active)”.

Turning to `O=C(NC1CCCCC1)C1CCCN(S(=O)(=O)c2ccc(Br)s2)C1` (stereo not drawn), the Potency entry was “inactive”.

In the case of `CCOc1ccc(C(=O)Nc2ccc3nc4c(c(Nc5ccccc5OC)c3c2)CCCC4)cc1`, the Potency entry was “inactive”.

For the molecule `CCOc1ccccc1C(=O)NCC(c1ccc(N(C)C)cc1)N1CCCC1` (stereo not drawn), the Potency entry was “inactive”.

As for `O=C(O)c1cccc2c1C(=O)N(C1CCCC1)C2`, the Potency entry is “inactive”.

Consider `CC1CCN(c2ccc(S(=O)(=O)Nc3cc(C(=O)O)cc(C(=O)O)c3)cc2[N+](=O)[O-])CC1`, for which the Potency is 22.4 µM (active).

Take `O=C(O)CCn1cc(/C=C/C(=O)c2ccc(Cl)cc2)c(-c2cccc(Br)c2)n1`: the Potency was 56.2 µM (active).

With `CCOc1ccc(-c2nonc2NC(=O)c2oc3ccc(C)cc3c2C)cc1OCC`, the Potency entry is “inactive”.

On to `C=CC1(C)CC(=O)C2(O)C(C)(O1)C(OC(C)=O)C(O)C1C(C)(C)CCC(O)C12C` (stereo not drawn), for which the Potency result was “inactive”.

Consider `CCOc1ccccc1C1NC(=O)NC(C)=C1C(=O)OCc1ccco1` (stereo not drawn), for which the Potency result is “inactive”.

For the molecule `COc1ccc2c(c1)c(N1CCCC1=O)c(C(=O)Nc1ccc(OC)c(Cl)c1)n2C`, the Potency result was “inactive”.

Consider `CC(=O)Nc1ccc2c3c(ccc([N+](=O)[O-])c13)CC2`, for which the Potency result was “inactive”.

`CCOc1ccccc1NC(=O)Cn1c(=O)n(Cc2ccccc2)c(=O)c2c(C)c(C(=O)N(C)C)sc21`: the Potency entry is “inactive”.

`Cc1cc(C)cc(NC(=O)Cc2csc(C)n2)c1`: the Potency result was “inactive”.

`Oc1c(Cl)cc(Cl)c(Cl)c1Cc1c(O)c(Cl)cc(Cl)c1Cl`: the Potency is 44.7 µM (active).

On to `Oc1ccc(Cn2cc[nH]c2=S)cc1`, for which the Potency result is “inactive”.

With `CC(=O)c1sc(N2C(=O)c3oc4ccccc4c(=O)c3C2c2ccc(C)cc2)nc1C` (stereo not drawn), the Potency entry is “inactive”.

Turning to `COc1ccc(NC(=O)COCc2cc(-c3ccco3)on2)cc1`, the Potency entry is “inactive”.

Consider `COc1cc(NC(=O)COC(=O)c2ccc([N+](=O)[O-])s2)cc(OC)c1OC`, for which the Potency is 50.1 µM (active).

As for `COc1ccc(NC(=O)CCN2CCN(CCO)CC2)cc1`, the Potency result was “inactive”.

As to `CN1c2ccc(Cl)cc2-c2nc(SCC(=O)Nc3cc(F)ccc3F)ncc2S1(=O)=O`, the Potency result is “inactive”.

Turning to `COc1ccc(C(=O)Nc2nc(-c3ccc(OC)cc3)c(-c3ccc([N+](=O)[O-])cc3)s2)cc1`, the Potency was 79.4 µM (active).

For `COc1ccc(-c2ccc(=O)n(CC(=O)Nc3ccc(Br)cc3F)n2)cc1`, the Potency entry was “inactive”.

As for `CCOC(=O)C1CCN(C(c2ccc(F)cc2)c2sc3nc(-c4ccco4)nn3c2O)CC1` (stereo not drawn), the Potency entry is “inactive”.

As to `CCCCOC(=O)CSc1ncnc2sc3c(c12)CCC(C)C3` (stereo not drawn), the Potency entry is “inactive”.

For `CC1=NN(c2ccc(Cl)c(C(=O)O)c2)C(=O)/C1=C/c1ccc(-c2ccccc2[N+](=O)[O-])o1`, the Potency is 20 µM (active).

Take `COc1cc(CN2CC(C)CC(C)C2)cc([N+](=O)[O-])c1O` (stereo not drawn): the Potency entry is “inactive”.

`CCOC(=O)Cc1csc(SCc2cc(=O)oc3cc(O)ccc23)n1`: the Potency entry was “inactive”.

Turning to `COc1ccc(Cn2c(=O)c3oc4ccccc4c3n(CC(=O)Nc3ccc(F)cc3F)c2=O)cc1`, the Potency entry is “inactive”.

`COCCn1c(SCC(=O)N2CCCCCC2)nc2c(c1=O)SCC2`: the Potency result was “inactive”.

Consider `O=C(NCCCO)C(=O)Nc1c2c(nn1-c1ccc(F)cc1)CSC2`, for which the Potency entry was “inactive”.
